From PubChem
CSC inhib: blocks cancer stem cells | cancer stem cell-like cells viability, luminescence | inhibition, % at 7.5 µM | actives 1.1% (n = 300,000); in the data active = inhibition above about 75%; inconclusive = no clear call, values can overlap the other calls; tested in HMLE shEcad cells
A1 inh: inhibitors of the anti-apoptotic protein A1, read as caspase activation | MEF A1-2A-BIM cells, Caspase-Glo 3/7 luminescence, 3 h; percent of clofoctol response, vehicle zero | caspase activation, % (no concentration beside the values) | actives 0.066% (n = 330,000);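 active = over half of replicate activation scores above 10%, or exactly half above 10 with the replicate mean above 10; inconclusive = replicate mean below 10 yet half the replicates above 10; inactive = over half of replicates below 10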
aSyn UTR inh: 5' untranslated region of α-synuclein, MLPCN primary screen; alpha-synuclein 5'UTR reporter, inhibitor activity; inhibition, % (tested at 7.5 µM); actives 0.82% (n = 300,000); AID 1813; in the data active = inhibition above about 60%; inconclusive = no clear call, values can overlap the other calls;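 also: H4 neuroglioblastoma cells stably carrying SNCA 5'UTR luciferase fusion; 0% = DMSO wells and 100% = positive control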
Mdm2-MdmX inh: inhibitors of human Mdm2/MdmX interaction; AID 485346; actives 3% (n = 330,000); inhibition, % at 8 µM; SaOS-2 split-luciferase Mdm2/MdmX complementation, luminescence; O15151+Q00987;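 active = inhibition of at least 50% at 8 µM in the primary screen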
Beta apoptosis: blocks beta cell apoptosis | INS-1E cytokine-induced death, ATP luminescence, 48 h; percent of positive-control rescue, neutral wells zero | protection from apoptosis, % (test concentration not listed) | actives 0.8% (n = 300,000) | AID 435005;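 active = Every replicate reaches about 75%, or at least half do and their mean reaches it too, limit read from the data; inconclusive = At least half of replicates reach the limit but their mean does not; inactive = Under half of replicates reach the limit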;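 also: 0% = cytokine-treated negative control wells and 100% = positive control rescue; higher means more ATP so stronger rescue from cytokine killing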
Mdm2-MdmX conf: human Mdm2/MdmX binding inhibition, confirmed; luminescent assay; inhibition, % at 8 µM; shares compounds with Mdm2-MdmX inh; actives 55% (n = 10,000); in the data active = inhibition above about 40%
FLuc counter: inhibits full-length luciferase, flagging false Mdm2/MdmX hits; shares compounds with Mdm2-MdmX inh; SaOS-2 full-length luciferase counterscreen, luminescence; inhibition, % at 8 µM; actives 77% (n = 6,200);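 active = mean inhibition at 8 µM reaching about 37%, which flags the compound as non-specific, limit read from the data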;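 also: p53-null SaOS-2 cells with luciferase driven by a doxycycline-inducible promoter; compound on cells about two nights before reading with doxycycline added after day one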
Active calls of the source: *; ? = inconclusive; · = no result shown. A selection: hits, their analogues and other compounds. The true share with any hit is near 4.1%.

SMILES | CSC inhib | A1 inh | aSyn UTR inh | Mdm2-MdmX inh | Beta apoptosis | Mdm2-MdmX conf | others
Cc1cc(C(=O)CN2C(=O)C(=O)N(Cc3ccccc3)C2=O)c(C)n1Cc1ccc(F)cc1 | · | 0 | · | 27 | 4 | ·
COc1cc2c(cc1C1NC(=S)NC(C)=C1C(N)=O)CCCC2 (stereo not given) | · | 1 | 6 | 66* | -2 | 37 | FLuc counter=86*
O=C(NCCc1ccc(F)cc1)C(=O)NCC1CCCN1S(=O)(=O)c1cccs1 (stereo not given) | 11 | 0 | -12 | 37 | · | ·
Cc1cccc(NC(=O)[C@@H](NC(=O)[C@@H]2Cc3ccccc3CN2)C(C)C)c1 | 3 | -2 | -19 | 3 | 2 | ·
Oc1cccc(-c2nc3ccccc3s2)c1 | 8 | -8 | -25 | -147 | · | ·
COc1cccc2[nH]c(C(=O)NCc3ccccc3)cc12 | · | 1 | -7 | 25 | · | ·
COc1ccc(CNC(=O)c2ccccc2NC(=O)C2=CSCCO2)c(OC)c1 | -7 | -1 | 29 | 17 | · | ·
COc1ccc(NC(=O)c2cc3c(-c4ccc(OC)c(OC)c4)nn(C)c3s2)cc1OC | 43 | ? | -70 | 97* | 23 | 67* | FLuc counter=50*
CC(C)N1CCc2c(sc(NC(=O)CCS(=O)(=O)c3ccccc3)c2C#N)C1 | 33 | 0 | -4 | 14 | -2 | ·
O=C(N/N=C/c1ccc2c(c1)OCO2)c1cc(-c2ccncc2)nc2ccccc12 | 72 | 1 | -5 | 51* | 6 | 44* | FLuc counter=59*
CCOC(=O)c1c(NC(=O)N/N=C/c2ccc(O)c(OC)c2)sc(C(C)=O)c1C | -4 | -1 | -2 | 68* | 1 | 24
COC(=O)N/N=C/c1cc(N=Nc2ccccc2)ccc1O | 24 | -2 | -38 | 34 | -10 | ·
COc1ccc(C(=O)Nc2nc3cc(OC)c(OC)cc3c(=O)[nH]2)cc1 | 3 | 0 | · | 71* | 18 | -10
O=C(CC1C[C@H](C(=O)N2CCOCC2)[C@@]2(CCC3CCCC3)c3[nH]c4ccccc4c3CCN2C1=O)NCCC1=CCCCC1 (stereo not given in full) | · | 1 | · | 60* | 5 | -16
Cc1[nH]n(-c2ccccc2)c(=O)c1/C=N/Nc1nncc(-c2ccccc2)n1 | 110* | 1 | 91* | 88* | 91* | 86* | FLuc counter=55*
C/C(=N\NC(=O)c1c(Br)c(C)nn1C)c1ccc(NC(=O)C(C)Oc2ccc(Cl)cc2C)cc1 (stereo not given) | 55 | -1 | 14 | 62* | · | 9
Cc1cc(C)cc(C(=O)Nc2ccc(N3CCN(C(=O)c4ccco4)CC3)cc2)c1 | 7 | -2 | 8 | 29 | · | ·
Cc1nc2c(-c3ccccc3)c(C)[nH]n2c(=O)c1Cc1ccccc1 | 18 | 0 | 16 | 22 | 26 | ·
CCC1(c2ccc(Cl)cc2)NC(=O)N(Cc2ccc(C(=O)OC)cc2)C1=O (stereo not given) | 5 | 0 | 12 | 37 | -1 | ·
CCCN(C(=O)CSc1ncnc2sccc12)c1c(N)n(Cc2ccccc2)c(=O)[nH]c1=O | · | 0 | · | 17 | -1 | ·
CC(=O)NC1(C(F)(F)F)NC(=O)N(CCc2ccccc2)C1=O (stereo not given) | 1 | ? | 1 | -30 | 1 | ·
O=C(Cc1ccc([N+](=O)[O-])cc1)N1CCCCCC1 | 2 | 2 | -18 | -10 | · | ·
N#Cc1c(SCC(=O)Nc2nccs2)nc2c(c1-c1ccco1)CCCC2 | · | 0 | 13 | 51* | 23 | 11
Oc1c(C(Nc2nc3ccccc3s2)c2ccco2)ccc2cccnc12 (stereo not given) | 120* | -1 | 66* | 61* | 103* | 85* | FLuc counter=42*
Cc1ccccc1N(C(=O)CNC(=O)c1ccco1)C(C(=O)NC1CCCC1)c1ccncc1 (stereo not given) | -1 | -1 | 3 | 13 | -3 | ·
SMILES | CSC inhib | A1 inh | aSyn UTR inh | Mdm2-MdmX inh | Beta apoptosis | Mdm2-MdmX conf | others
Cn1nnnc1Sc1c(Cl)cccc1[N+](=O)[O-] | -11 | 1 | -35 | 14 | -6 | ·
CCN(CC(=O)Nc1cc(Cl)ccc1C)C(=O)CCS(=O)(=O)c1ccc(C)cc1 | 9 | 2 | 18 | 33 | 0 | ·
C=CCN1CCN(C(=O)c2cc3c(s2)CCC(CC)C3)CC1 (stereo not given) | -1 | 0 | -46 | 17 | 3 | ·
OC1(c2ccc(Cl)cc2)CCN(Cc2cn[nH]c2-c2ccc(F)cc2)CC1 | 13 | 0 | ? | -11 | 6 | ·
CC(Sc1nnc(Nc2ccccc2)s1)C(=O)Nc1nc(-c2ccccc2)cs1 (stereo not given) | 38 | -1 | 33 | 65* | 1 | 72* | FLuc counter=101*
Cc1cc(C)n2nc(SCC(=O)NC3CCCCC3)nc2n1 | -8 | 3 | -16 | 8 | -9 | ·
O=C(O)c1c2c(nc3ccccc13)/C(=C/c1ccc(O)cc1)CC2 | -9 | -7 | 44 | 62* | 1 | 60* | FLuc counter=106*
COC(=O)c1c(C)[nH]c(C(=O)CSc2ncnc3sc(-c4ccccc4)cc23)c1C | 0 | 1 | 1 | 67* | -4 | 13
CO/N=C/CC(=O)c1ccc([N+](=O)[O-])c(CS(=O)(=O)c2ccc(Cl)cc2)c1 | -18 | 0 | 0 | 15 | 1 | ·
CCCCn1c(=O)[nH]c(=O)c2c(C(=O)OCC)cc(-c3ccc(OC(F)F)cc3)nc21 | · | -2 | 22 | 57* | 10 | 32
COc1ccccc1OC(C)C(=O)Nc1nc(-c2ccc(S(=O)(=O)N3CCOCC3)cc2)cs1 (stereo not given) | 8 | 1 | 31 | 23 | 0 | ·
CCCCN(CC)CCNC(=O)c1cc2c(=O)[nH]c3ccc(C)cc3c2s1 | 5 | 0 | -26 | 83* | · | 47* | FLuc counter=68*
CCCn1c(C(C)Nc2nc(-c3ccc(Cl)c([N+](=O)[O-])c3)cs2)nc2cc(Cl)c(N3CCCCC3)cc21 (stereo not given) | 2 | -5 | -3 | 61* | 5 | 21
O=C1/C(=N\S(=O)(=O)c2cccs2)C([n+]2ccc(CCCc3ccccc3)cc2)=C([O-])c2ccccc21 | 93* | -1 | 91* | 83* | 104* | 52* | FLuc counter=41*
O=C(c1cn(Cc2ccccc2)nc1-c1ccccc1)N1CCN(c2ccccn2)CC1 | 42 | 0 | · | 53* | -1 | 50* | FLuc counter=71*
Cc1ccccc1OCCNc1cc(N2CC(C)NC(C)C2)ccc1[N+](=O)[O-] (stereo not given) | · | · | -37 | 80* | -4 | 30
COc1ccc(-c2nc(CN3CCN(c4cc(C)nc(C)c4)CC3)c(C)o2)c2ccccc12 | -12 | 1 | 68* | 97* | 21 | 48* | FLuc counter=34
COc1ccc(-c2sc3cc4c(cc3c2C#CC2(N)CCCCC2)OCO4)cc1 | 130* | 1 | · | 79* | 3 | 30
O=C1C=CCC(/C=C/c2ccccc2)O1 (stereo not given) | 12 | -1 | -104 | 61* | -5 | 48* | FLuc counter=12
